CCHF vOTU inh = CCHFV vOTU protease inhibitors, primary screen, biochemical, Pep-AMC substrate, fluorescence; inhibition, % at 11.5 µM; actives 0.55% (n = 370,000); in the data active = inhibition above about 30%; note: 0% = vehicle wells with enzyme and 100% = no enzyme wells
Mtb hypoxia inh = PubChem AID 1159583. fluorescence inhibition, % (no concentration beside the values). M. tuberculosis hypoxia-regulated fluorescent reporter, fluorescence. actives 0.1% (n = 300,000); in the data active = fluorescence inhibition mostly above about 23%, no sharp cut-off; inactive = mostly below about 17%
PriA SSB inh = inhibitors of Klebsiella pneumoniae PriA binding to SSB C-terminal tail, primary screen, biochemical, AlphaScreen | PriA–SSB C-terminal tail interaction (Klebsiella pneumoniae) | AlphaScreen SSBct-PriA binding, biotinylated peptide | inhibition, % at 33 µM | actives 0.6% (n = 430,000); in the data active = inhibition mostly above about 37%, no sharp cut-off; inactive = mostly below about 20%;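 note: plate controls were negative control peptide for no effect and reference peptide for full effect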
DUSP3 inh = VHR1 phosphatase inhibitors, primary screen, biochemical, absorbance, uHTS; Dual specificity protein phosphatase 3 (Homo sapiens), P51452; recombinant VHR phosphatase, pNPP absorbance; inhibition, % at 13.3 µM; actives 0.52% (n = 290,000); AID 1654, 2009; in the data active = inhibition above about 50%
Target sequence (P51452 whole entry, looked up): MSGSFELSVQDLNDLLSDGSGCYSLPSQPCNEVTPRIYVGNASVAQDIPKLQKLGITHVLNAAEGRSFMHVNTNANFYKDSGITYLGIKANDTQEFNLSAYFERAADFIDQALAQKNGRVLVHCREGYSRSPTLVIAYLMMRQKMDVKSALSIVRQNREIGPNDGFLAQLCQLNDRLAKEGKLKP
SARS 3CLpro inh = SARS-CoV 3CLpro protease inhibitors, primary screen, biochemical, quenched FRET; AID 1706, 2009; recombinant SARS-CoV 3CLpro, quenched FRET peptide cleavage; Replicase polyprotein 1ab (Severe acute respiratory syndrome coronavirus), P0C6X7; inhibition, % at 6 µM; actives 0.14% (n = 290,000); in the data active = inhibition above about 12%
An asterisk follows results filed as active; ! = not confirmed by another sample. Shown are actives, neighbours in structure and some others; about 1.3% of the full set was active somewhere.

Cc1nn(C2CCS(=O)(=O)C2)c(C)c1N1CCN(C(=O)Cc2c(F)cccc2Cl)CC1 (stereo not given) was read as PriA SSB inh 2.0.
For CCOC(=O)CSc1nc(-c2ccccn2)ncc1OC the results were CCHF vOTU inh -3.2, Mtb hypoxia inh -6.4, PriA SSB inh 83.1*, DUSP3 inh 15.5 and SARS 3CLpro inh -5.8.
For COC(=O)c1cc(S(=O)(=O)N2CCOCC2)c(Cl)cc1N1CCOCC1 the results were CCHF vOTU inh 1.2, Mtb hypoxia inh 9.9, PriA SSB inh -8.2, DUSP3 inh 6.2 and SARS 3CLpro inh -2.4.
CCC1(C)Cc2c(C#N)c(N)sc(=S)c2CO1 (stereo not given) was read as CCHF vOTU inh 12.8, PriA SSB inh -3.8, DUSP3 inh -7.1 and SARS 3CLpro inh 7.1.
Screening CCN(c1ccc(C(O)(C(=O)OC)C(F)(F)F)cc1)S(=O)(=O)c1ccccc1 (stereo not given) returned CCHF vOTU inh 8.6, Mtb hypoxia inh 10.4, PriA SSB inh -11.9, DUSP3 inh 5.5 and SARS 3CLpro inh -3.8.
Cc1cc(C)cc(NC2=C(N)C(=O)c3ccccc3C2=O)c1 was read as Mtb hypoxia inh -3.2, PriA SSB inh 54.5*, DUSP3 inh -3.3 and SARS 3CLpro inh -2.2.
`CCCN1CCCc2cc(CCNS(=O)(=O)c3ccccc3Cl)ccc21` gave PriA SSB inh active!.
C/C(CCc1ccccc1)=N\NC(=S)NCCc1ccccc1 was read as CCHF vOTU inh -19.0, DUSP3 inh 50.4* and SARS 3CLpro inh -1.4.
For O=[N+]([O-])c1cc([N+](=O)[O-])c2ccccc2c1N1CCOCC1 the results were PriA SSB inh 9.0.
For COc1nn(C)cc1C(=O)N(Cc1cc(C2CC2)n(C)n1)Cc1ccco1 the results were PriA SSB inh 1.0.
Screening Cc1ccc(-c2nc(-c3ccccc3)no2)cc1 returned CCHF vOTU inh 3.0, Mtb hypoxia inh 9.6, PriA SSB inh -0.5, DUSP3 inh 29.1 and SARS 3CLpro inh 5.3.
For CCC(=Nc1ccccc1OC)C1=C(O)CC(c2ccccc2)CC1=O (stereo not given) the results were CCHF vOTU inh -2.3, Mtb hypoxia inh 0.0, PriA SSB inh 1.4, DUSP3 inh 7.2 and SARS 3CLpro inh -4.3.
For CC(=O)Nc1ccc(CC(=O)N2CCC(S(=O)(=O)CC(C)C)CC2)cc1 the results were PriA SSB inh -4.0.
`COc1ccc(CNC(=O)Cn2nc(C)n3cccc3c2=O)cc1` gave CCHF vOTU inh -11.0, Mtb hypoxia inh -5.5, PriA SSB inh 7.8, DUSP3 inh 2.8 and SARS 3CLpro inh -2.6.
For O=C(CSc1nnc(-c2ccccn2)n1Cc1ccco1)c1ccccc1 the results were CCHF vOTU inh -9.2, Mtb hypoxia inh 6.9, PriA SSB inh -15.1, DUSP3 inh 18.2 and SARS 3CLpro inh -0.9.
For O=C(N/N=C\c1c[nH]c2ccccc12)c1ccccc1 the results were PriA SSB inh -11.0.
`COc1cc2c(cc1OC)CN(C(=O)c1ccc([N+](=O)[O-])o1)CC2` gave CCHF vOTU inh 15.6, PriA SSB inh -2.4, DUSP3 inh 8.5 and SARS 3CLpro inh -2.0.
`CCN(CC)c1ccc(C(=C2C=CC(=[N+](CC)CC)C=C2)c2ccccc2)cc1` gave CCHF vOTU inh 12.7 and PriA SSB inh 48.1.
CCCCCCOC(=O)CCc1c(C)nc(N)[nH]c1=O was read as CCHF vOTU inh -8.1, Mtb hypoxia inh 3.3, PriA SSB inh -4.6, DUSP3 inh 52.3* and SARS 3CLpro inh -0.3.
For CCCN1CCCc2cc(CCNC(=O)COc3ccc(F)cc3)ccc21 the results were PriA SSB inh 78.0*.
Cc1ccc(S(=O)(=O)Nc2nccs2)cc1[N+](=O)[O-] was read as CCHF vOTU inh 15.3, Mtb hypoxia inh -7.6, PriA SSB inh -3.5, DUSP3 inh 11.1 and SARS 3CLpro inh 1.0.
`COCCNC(=O)Cn1c(-c2ccccn2)nc2ccccc21` gave PriA SSB inh -6.0.
CN(C)CCCNC(=O)c1ccc(-c2cc(O)c3ncccc3c2)cc1 was read as CCHF vOTU inh 0.4, Mtb hypoxia inh 19.8 and PriA SSB inh 83.3*.
`CC(C)(C)c1ccc(OCCn2cnc(Cl)c2Cl)cc1` gave PriA SSB inh 98.3*.
For CCN1CCCc2cc(CCNC(=O)c3ccc(OC)c(OC)c3)ccc21 the results were PriA SSB inh 64.0*.
c1ccc(N2CCN(c3nc(NCc4ccco4)c4ccccc4n3)CC2)cc1 was read as CCHF vOTU inh 13.1, PriA SSB inh 40.0*, DUSP3 inh -2.4 and SARS 3CLpro inh 2.1.

From PubChem BioAssay
